Sampled rows, rich in hits. Any-hit rate of the full collection: about 0.97%.
HER2 expr 66K: inhibitors of Her2 protein expression, primary screen, SKBR-3 cells, AlphaScreen, 66K library; SKBR-3 HER2 protein level, 18-24 h; hits give low values; HER2 level % of control, % at 10 µM; AID 645, 2007; 65,000 compounds, 0.69% hits;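 active = HER2 level under 5% of the carrier-only control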;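 note: 100% = DMSO carrier and 0% = 500 nM PU-H71 HSP90 inhibitor; lower value means stronger loss of Her2 protein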
Target sequence (P04626 whole entry, looked up): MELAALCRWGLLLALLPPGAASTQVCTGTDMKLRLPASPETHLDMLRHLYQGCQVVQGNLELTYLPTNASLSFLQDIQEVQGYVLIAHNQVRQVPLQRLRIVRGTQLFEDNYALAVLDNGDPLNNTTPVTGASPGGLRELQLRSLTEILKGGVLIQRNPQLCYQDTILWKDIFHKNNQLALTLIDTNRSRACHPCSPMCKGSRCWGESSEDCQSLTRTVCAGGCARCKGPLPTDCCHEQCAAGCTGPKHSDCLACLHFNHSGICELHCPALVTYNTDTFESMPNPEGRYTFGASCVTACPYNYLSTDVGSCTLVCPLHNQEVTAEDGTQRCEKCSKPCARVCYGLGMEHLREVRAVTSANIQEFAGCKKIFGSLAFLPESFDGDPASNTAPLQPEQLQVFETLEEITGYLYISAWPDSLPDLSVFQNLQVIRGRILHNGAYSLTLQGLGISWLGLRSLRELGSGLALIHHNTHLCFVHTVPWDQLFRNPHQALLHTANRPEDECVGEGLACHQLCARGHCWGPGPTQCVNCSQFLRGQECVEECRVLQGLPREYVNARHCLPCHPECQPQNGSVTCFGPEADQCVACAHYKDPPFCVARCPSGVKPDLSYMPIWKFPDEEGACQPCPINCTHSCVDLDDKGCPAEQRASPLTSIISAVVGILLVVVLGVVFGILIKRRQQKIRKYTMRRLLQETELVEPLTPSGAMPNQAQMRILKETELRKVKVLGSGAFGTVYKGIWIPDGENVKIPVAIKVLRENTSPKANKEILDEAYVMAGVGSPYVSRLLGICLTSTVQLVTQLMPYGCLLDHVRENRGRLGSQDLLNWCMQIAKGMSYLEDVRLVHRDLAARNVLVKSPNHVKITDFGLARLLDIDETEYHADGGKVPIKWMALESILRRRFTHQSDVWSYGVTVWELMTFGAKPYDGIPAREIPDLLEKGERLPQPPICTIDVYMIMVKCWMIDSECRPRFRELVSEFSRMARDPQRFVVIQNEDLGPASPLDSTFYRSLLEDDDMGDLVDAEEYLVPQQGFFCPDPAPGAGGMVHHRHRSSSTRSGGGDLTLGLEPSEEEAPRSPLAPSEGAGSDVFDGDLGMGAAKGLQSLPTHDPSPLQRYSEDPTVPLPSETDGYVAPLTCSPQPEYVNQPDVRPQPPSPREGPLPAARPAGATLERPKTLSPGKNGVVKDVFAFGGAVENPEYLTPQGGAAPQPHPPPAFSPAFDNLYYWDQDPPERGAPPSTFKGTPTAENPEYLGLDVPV
SKBR3 24h inh: SK-BR-3 proliferation inhibitors, primary screen, cell-based, human, 24 h; 41,000 compounds, 0.47% hits; SK-BR-3 viability, CellTiter-Glo ATP luminescence; hits give low values; viability, % at 10 µM;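 active = viability at or below the median of all test compounds minus 3 SD, in both replicates if run twice, cut at about 45% in these data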;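 note: 100% = median untreated cell wells and 0% = median positive control drug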
Htt clearance: clearance of mutant huntingtin inclusions, primary screen, imaging, HeLa Exon1htt(103Q)mCFP, confocal imaging; aggregate imaging; zero = plate's median compound well; inhibition, % at 1.5 µM; 47,000 compounds, 0.42% hits;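 active = inhibition of aggregate fluorescence above about 70%, also judged a hit by eye on the cell image, limit read from the data, passing the limit was not always enough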;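 note: cells exposed to compound for three days before fixation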
* hit, by the source's call; ? = inconclusive; / = no result given.

SMILES	HER2 expr 66K	SKBR3 24h inh	Htt clearance
Cc1cccc(-c2c3c(=O)n(C)c(=O)n(C)c3c3c(C)cc(C)nn23)c1	107.0	55.1	/
CCCCC(CC)Cn1c2nc3ccccc3nc2c2c(=N)oc(C)nc21 (configuration not stated)	0.9*	38.2*	/
CCN1CSC(=S)N(Cc2ccc(OC)cc2)C1	-11.5*	/	/
NC(=O)C1CCN(Cc2nc3ccccc3c(=O)[nH]2)CC1	/	/	-222.2
CN1CCN(c2ccc(Cl)cc2NC(=O)c2ccc(S(=O)(=O)N3CCCCCC3)cc2)CC1	-6.0*	/	/
O=c1ccc(Oc2nc(N3CCCCC3)nc(N3CCCCC3)n2)n[nH]1	138.3	/	/
CC(C)Cc1nc2oc3c(N4CCN(CCO)CC4)ncnc3c2c2c1CCCC2	-3.6*	81.4	/
CCOC(=O)c1cc(-c2nnc(-c3ccc(Oc4ccccc4)cc3)o2)c(C)nc1C	77.0	/	?
CN(C)CCCOC(=O)c1ccccc1Cl	/	/	73.0*
CC(C)COC(=O)N1CC(O)CC1C(=O)O (configuration not stated)	-13.9*	95.2	/
Cc1cc(C)nc(N2CCC(CNC(=O)CCc3ccccc3)CC2)n1	57.3	73.9	30.4
FC(F)(F)c1ccc(N2CCOCC2)c(Nc2nc3ccccc3n3cnnc23)c1	-16.3*	/	1.6
Cc1cc2nnc(SC(C)C#N)n2c2ccccc12 (configuration not stated)	-27.7*	/	/
CCCCNC(=O)CSc1nc2ccccc2c(=O)n1CC1COc2ccccc2O1 (configuration not stated)	/	/	40.2
CCCCn1c2nc3ccccc3nc2c2c(=N)oc(C)nc21	78.5	91.5	/
CCCc1[nH]n(-c2nc3ccccc3s2)c(=O)c1C=NCCN1CCOCC1	88.2	86.0	35.5
CCN(CC)c1ccc2c(C)c(-c3ccc(N)cc3)c(=O)oc2c1	104.5	87.6	/
COc1cc(Cn2c(-c3nonc3N)nc3ccccc32)ccc1C	33.8	35.5*	-188.7
CCc1ccccc1NC(=O)CSC1=C(C#N)C(c2ccc3c(c2)OCO3)C2=C(CCCC2=O)N1 (configuration not stated)	91.1	82.3	72.8*
CCOC(=O)C(NC(C)=O)(N1CCOCC1)C(F)(F)F (configuration not stated)	96.7	85.4	-2.3
CCN1CCN(c2ncnc3c2oc2nc(C(C)C)c4c(c23)CCC4)CC1	87.9	69.6	/
O=C(NCCCn1ccnc1)c1cc(S(=O)(=O)N2CCOCC2)c(Cl)cc1Cl	-32.4*	93.0	/
Cc1ccc(C(=O)OCc2cn3ccccc3n2)cc1	95.1	/	/
O=C1NCCCC2c3c(cc(Br)c(O)c3Br)OC12N1CCCCC1 (configuration not stated)	/	/	-2.1
CN(C)S(=O)(=O)c1ccc2c(c1)C(CC(=O)O)NC2=O (configuration not stated)	102.7	84.3	19.2
SMILES	HER2 expr 66K	SKBR3 24h inh	Htt clearance
COc1ccc(CCNC(=O)c2cc(-c3ccccc3OC)on2)cc1OC	79.8	76.0	-9.0
N#C/C(=C(/O)COC(=O)c1ccc2c(c1)OCCO2)c1nc2ccccc2[nH]1	108.6	/	-28.6
Cc1nnc(SCC(=O)c2c(N)n(C)c(=O)n(C)c2=O)[nH]c1=O	105.0	/	/
Cc1cc(-n2[nH]c(C)c(C)c2=O)nc(-c2ccccc2O)n1	78.7	39.5*	/
Cc1ccc(-c2nnn(CC(=O)N(CC(=O)NC3CCCC3)c3cnc4ccccc4c3)n2)o1	132.6	94.1	5.9
CC(/C=C/c1ccccc1)NC(N)=O (configuration not stated)	123.3	/	/
O=C(CCN1C(=O)C2C3C=CC(C3)C2C1=O)Nc1ccccn1 (configuration not stated)	117.4	100.1	/
CCOC(=O)Cc1c(C)c2ccc(N(CC)CC)cc2oc1=O	83.5	75.4	30.0
Cc1nnc2sc(-c3cccc(NC(=O)c4ccc(-c5cccc(Cl)c5)o4)c3)nn12	85.3	80.3	26.9
Cc1cc(C(F)(F)F)n2ncc(C(=O)O)c2n1	79.8	/	/
Cc1ccc(S(=O)(=O)Oc2ccccc2/C=N/NC(=O)c2c(Cl)cnn2C)cc1	/	/	4.1
Cc1onc(-c2ccccc2)c1C(=O)Nc1sc2c(c1C(N)=O)CCC2	46.5	/	/
CCOC(=O)C1=C(CSc2nncn2C)NC(=O)NC1c1cc(OCC)ccc1OCC (configuration not stated)	84.8	89.7	/
CCN(CC)c1ccc2c(c1)oc(=O)c1c(Cl)cc(=O)oc12	-17.1*	/	-5.7
Cc1cc2nc(NC3=NCN(Cc4ccc5c(c4)OCO5)CN3)nc(C)c2cc1C	-5.8*	70.3	/
CCCS(=O)(=O)N1CCC(C(=O)N2CCC(Cc3ccccc3)CC2)CC1	-27.4*	/	5.9
CCOC(=O)C(NC(C)=O)(N1CCc2ccccc2C1)C(F)(F)F (configuration not stated)	-17.5*	86.8	/
CC1=C2C(CCS2(=O)=O)CC2(C1)C(=O)OC(C)(C)OC2=O (configuration not stated)	111.7	93.6	5.6
Cc1ccc(CNC(=O)CSc2n[nH]c(N)n2)cc1	88.3	82.8	82.2*
O=C(CN1CCN(S(=O)(=O)c2ccc(Cl)cc2)CC1)Nc1ccc2c(c1)OCO2	57.4	/	/
COCCSc1ccccc1C(=O)Nc1cc(C)on1	111.0	/	74.8*
COc1ccc2c(=O)c3c(=O)n(Cc4ccco4)c(-c4cc(OC)c(OC)c(OC)c4)nc3oc2c1	14.5	26.7*	27.3
CCC(C(=O)NC1CCCC1)N(C(=O)Cn1nnc(-c2ccc(C)o2)n1)c1cnc2ccccc2c1 (configuration not stated)	-8.5*	/	/
COC(=O)CC1=C(C(=O)OC)C(c2ccc3c(c2Cl)OCO3)C(C#N)=C(N)O1 (configuration not stated)	-21.6*	82.2	-16.5
O=c1c2ccccc2nc2n1C(CSCc1ccc(Cl)cc1)CS2 (configuration not stated)	/	/	19.7
SMILES	HER2 expr 66K	SKBR3 24h inh	Htt clearance
C=CCN(C(=O)COc1ccccc1)c1nnc(-c2ccncc2)s1	/	/	16.4
COc1cccc(Cn2c(-c3nonc3N)nc3ccccc32)c1	92.8	82.6	/
CC1CCCC(NC(=O)c2ccc3c(=O)n(CC4CCCO4)c(=O)[nH]c3c2)C1C (configuration not stated)	97.2	/	13.2
O=C(CSc1ncnc2c1oc1ccccc12)Nc1ccc2c(c1)OCCO2	72.8	55.8	72.7*
CCOc1ccc(CNc2ccc3c(c2)ncn3C)cc1	-17.4*	81.7	-37.2
Cc1cc(C)n(-c2c(F)c(F)c(CN3CCCCC3)c(F)c2F)n1	71.7	76.2	/
CNc1nc(NC)nc(-n2c(C(F)(F)F)nc3ccccc32)n1	90.0	92.6	?
Cc1cc2nc(NC3=NCN(CCN4CCOCC4)CN3)nc(C)c2cc1C	104.6	90.1	/
CCn1c(SCC(=O)Nc2nccs2)nnc1-c1ccc(S(=O)(=O)N2CCCCC2)cc1	105.7	/	/
COc1ccc(C(=O)CSc2nnc(CNC(=O)c3ccc(OC)c(OC)c3)n2C)cc1	131.8	102.7	/
COc1ccc(-c2oc3ncnc(NCCN4CCOCC4)c3c2-c2ccc(OC)cc2)cc1	52.4	79.8	11.7
O=C(O)c1ccc(NC(CSCc2cccc(F)c2)C(=O)O)c([N+](=O)[O-])c1 (configuration not stated)	/	/	-46.7
CCOC(=O)N1CCC(n2c(SCC(=O)Nc3nccs3)nc3ccsc3c2=O)CC1	80.9	/	/
O=C(Nc1ccc2c(c1)OCO2)N1CCN(S(=O)(=O)c2ccc(Cl)cc2)CC1	105.8	89.8	77.3*
